In PubChem BioAssay (EPA / NIEHS):
Records with an inconclusive call do not appear. The source made the active and inactive calls. How the source made its calls: active means hit-call score of the fitted dose curve at least 0.9, where 1 is the maximum; inconclusive means response in the unintended direction; inactive means score below 0.9.

Assay: ACEA_ER_AUC_viability: ACEA Biosciences xCELLigence Real-Time Cell Analysis on Estrogen Receptor Agonism for Viability (AID 2283782);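 further: continuous compound exposure with impedance area under curve over 80 h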
Procedure: ACEA_ER is a cell-based, single-readout assay that uses T47D, a human breast cell line, with measurements taken at 80 hours after chemical dosing in a 96-well plate, although TO2 (mc0.srcf) used a 384-well plate. Differences in plate size can be ignored given data normalization.ACEA_ER_AUC_viability is one of two assay component(s) measured or calculated from the ACEA_ER assay. It is designed to make measurements of real-time cell-growth kinetics, a form of growth reporter, as detected with electrical impedance signals by Real-Time Cell Electrode Sensor (RT-CES) technology.Data from the assay component ACEA_ER_AUC_viability was analyzed in the positive analysis fitting direction relative to DMSO as the negative control and baseline of activity. Using a type of growth reporter, loss-of-signal activity can be used to understand changes in the viability. Furthermore, this assay endpoint can be referred to as a secondary readout, because this assay has produced multiple assay endpoints where this one serves a viability function. To generalize the intended target to other relatable targets, this assay endpoint is annotated to the cell cycle intended target family, where the subfamily is cytotoxicity.
The xCELLigence system Multi-E-Plate stations were used to measure the time-dependent response to chemicals. Each compound was tested in an eight-point, 1:4 serial dilution series starting at a maximum final concentration of 100 uM. A maximum starting concentration of 0.5% DMSO was present in the 100 uM chemical samples and was diluted along with the test article dilution series. The screen was performed in biological duplicate using two separate, 96-well, E-Plates 96 for each dilution series (n = 2). Positive controls (MG132 and E2) and a negative control (assay media) were tested in quadruplicate on each testing plate. Then, 0.5% and 0.125% DMSO were tested in duplicates in each plate to serve as solvent controls for the 2 highest concentrations of testing compounds: 100 uM and 25 uM. Reference compounds were tested with 8 concentrations with 1:5 serial dilutions. All screening was carried out by ACEA Biosciences, Inc. (San Diego, CA). T-47D cells purchased from ATCC were maintained in RPMI1640 media supplemented with 10% characterized fetal bovine serum (FBS). Before screening, T-47D cells were preconditioned in assay medium: phenol red-free RPMI1640 supplemented with 10% charcoal-stripped FBS. Cells were then detached and seeded in E-Plates 96 in assay medium. After overnight monitoring of growth once every hour, compounds were added to […] cells and remained in the medium until the end of the experiment. Cellular responses were then recorded once every 5 min for the first 5 h, and once every hour for an additional 100 h.

Structure (SMILES) | outcome | AC50
CCCCCCCCCCOS(=O)(=O)O | inactive | –
CC(C)=CCC[C@H](C)CCO | inactive | –
CC(=O)OCCC1CCCCC1 | inactive | –
CCOc1nc(F)cc2nc(S(=O)(=O)Nc3c(Cl)cccc3C(=O)OC)nn12 | inactive | –
CCCC(C)CCC(C)=O (stereo not given) | inactive | –
COC(=O)c1sccc1S(N)(=O)=O | inactive | –
O=C(OCC1CCC2OC2C1)C1CCC2OC2C1 (stereo not given) | inactive | –
C=C(C)CCO | – | 65.9 µM (active)
O=C(C=Cc1ccccc1)OCc1ccccc1 | inactive | –
CC(C)c1ccc(C=O)cc1 | inactive | –
O=C1CC2CC1C1CCCC21 (stereo not given) | inactive | –
c1ccc(-c2ccccn2)nc1 | – | 34.1 µM (active)
C=COCCCC | inactive | –
Cc1cc(C)c(C)cc1C | inactive | –
CCCCCCCC/C=C\CCCCCCCC(=O)O | – | 50 µM (active)
c1c[nH]cn1 | inactive | –
CCc1nccnc1C | inactive | –
O=[N+]([O-])C1(Br)COCOC1 | – | 8.14 µM (active)
Cc1ccc(N/N=c2\c(=O)cc/c(=N/Nc3ccc(S(=O)(=O)O)cc3)c2=O)c(C)c1 | inactive | –
CC(=O)c1ccc2c(c1)CCCC2 | – | 31.7 µM (active)

Structure (SMILES) | outcome | AC50
CCCCCCCCCCc1ccccc1 | – | 26.2 µM (active)
CCCCCCCCCCCCCCCC[N+](C)(C)CC | – | 12.3 µM (active)
O=S(=O)(O)CC(O)CCl (stereo not given) | inactive | –
C=C(C)C(=O)OCC(C)C | inactive | –
Cc1ccc(C(C)(C)C)cc1 | inactive | –
OC1CCCC1 | inactive | –
CCCCCCCCC(=O)OCC | – | 50 µM (active)
NC(=O)N=NC(N)=O | inactive | –
CCC(Cc1ccccc1)(C(=O)c1ccc(N2CCOCC2)cc1)N(C)C (stereo not given) | – | 88.7 µM (active)
CCO[Si](C)(OCC)OCC | inactive | –
NC(CO)(CO)CO | inactive | –
O=P(O)(O)Oc1ccccc1 | – | 50 µM (active)
O=Nc1ccc(O)cc1 | inactive | –
CCOC(=O)[C@H](C)O | inactive | –
CC(=O)OCC(C)OC(C)=O (stereo not given) | inactive | –
CC1(C)[C@H]2CC[C@]1(C)C(=O)C2 | inactive | –
CCCCCCCCc1ccc(Nc2ccc(CCCCCCCC)cc2)cc1 | inactive | –
C=C1[C@H]2CC[C@@H]3[C@H]2C(C)(C)CCC[C@]13C | inactive | –
CCC(CC)C(=O)O | inactive | –
COC(=O)c1ccccc1OC | – | 50 µM (active)
